Consider 15 molecules from PubChem BioAssay (NCI).

Molecules are shown by their SMILES. Compounds without any hit were thinned out: in the full panel of roughly 83,000, 20% have a hit.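 Note: values are percent growth. 100 is the growth of untreated cells, values between 100 and 0 indicate rising inhibition; between -100 and 0 indicates cell death.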 Unmarked numbers belong to inactive results. The source made the active and inactive calls. Rule for the calls: active = growth percent below 10; inactive = the rest.

Assay in all cases: NCI-60 one-dose screen, 48 h (100 = growth as untreated, 0 = no growth, -100 = all killed)
Details in all cases: 10 µM unless noted

Experiment [1] has as its system T-47D breast.
Experiment [2] deals with BT-549 breast.
In experiment [3] the test system is MDA-MB-435 melanoma.
For experiment [4], the system named is SW-620 colon.
The subject of experiment [5] is MCF7 breast.
Experiment [6] deals with HCT-116 colon.
For experiment [7], the system named is HCC-2998 colon.
For experiment [8], the system named is KM12 colon.

`COc1ccc(-c2nn(C(=O)NCCN(C)C)cc2-c2ccncc2)cc1Cl`: the growth in experiment [1] was 37.1%; in experiment [2] it was 58.6%; in experiment [3], -25.3% (active); in experiment [4], 30.5%; in experiment [5], 19.3%; in experiment [6], 23.1%. For the same molecule, the growth in experiment [7] was 76.4%; in experiment [8], 43.3%.

Turning to `O=C(CC(=O)C(F)(F)C(F)(F)C(F)(F)F)c1cc2ccccc2o1`, the growth is 96% in experiment [1]; 111% in experiment [2]; 104% in experiment [3]; 97.6% in experiment [4]; 103% in experiment [5]; 102% in experiment [6]. In addition, the growth was 113% in experiment [7] and 104% in experiment [8].

As to `CC[C@]1(O)C[C@H]2CN(CCc3c([nH]c4ccccc34)C(C(=O)OC)(c3cc4c(cc3OC)N(C)[C@H]3[C@@](O)(C(=O)OC)[C@H](OC(C)=O)[C@]5(CC)[C@@H]6C[C@@H]6CN6CC[C@]43[C@@H]65)C2)C1` (stereo not given in full), the growth was 65.6% in experiment [1]; -47.2% (active) in experiment [2]; -12.8% (active) in experiment [3]; 31.6% in experiment [4]; 4.81% (active) in experiment [5]; -22.4% (active) in experiment [6]. In addition, the values for the growth in experiment [7] and in experiment [8] were 2.47% (active) and 12%, respectively.

`Cc1cc(-c2ccc(N=Nc3c(S(=O)(=O)O)cc4cc(S(=O)(=O)O)cc(O)c4c3O)c(C)c2)ccc1N=Nc1c(S(=O)(=O)O)cc2cc(S(=O)(=O)O)cc(O)c2c1O`: the growth is 92.2% in experiment [1]; 108% in experiment [2]; 103% in experiment [3]; 114% in experiment [4]; 101% in experiment [5]; 109% in experiment [6]. For the same molecule, the growth in experiment [7] is 106%; in experiment [8], 114%.

In the case of `COc1ccc(/C=C/c2nc(NCCCN(C)C)c3ccccc3n2)cc1`, the growth in experiment [1] is 81.1%; in experiment [2] it was 47.3%; in experiment [3], -57.9% (active); in experiment [4], 4.57% (active); in experiment [5], -67% (active); in experiment [6] it was 38%. Also, the growth in experiment [7] is 28.3%; in experiment [8], 32.1%.

With `COc1ccc(C2=NNC(c3ccc(Oc4nc5c(c(=O)n(C)c(=O)n5C)n4C)c(OC)c3)C2)cc1` (stereo not given), the growth in experiment [1] was 86.3%; in experiment [2], 88.6%; in experiment [3] it was 93%; in experiment [4], 109%; in experiment [5] it was 87.6%; in experiment [6], 98.2%. Also, the growth in experiment [7] is 102%; in experiment [8] it was 97.6%.

Turning to `O=C(NO)c1ccc(CNc2cccc3nc(C4CC4)n(-c4ccccc4)c(=O)c23)cc1`, the growth in experiment [1] was 22.9%; in experiment [2], 64%; in experiment [3] it was 10.3%; in experiment [4], 0.537% (active); in experiment [5] it was 27.6%; in experiment [6], -22.1% (active). The figures for the growth in experiment [7] and in experiment [8] were 36% and 8.66% (active), respectively.

On to `c1cc2c(cc1-c1cnc3nonc3n1)OCO2`, for which the growth in experiment [1] is 57.7%; in experiment [2] it was 95.2%; in experiment [3] it was 103%; in experiment [4], 83%; in experiment [5], 49.5%; in experiment [6], 102%. Further, the growth was 107% in experiment [7] and 74.8% in experiment [8].

As to `NS(=O)(=O)c1ccc(CCn2c(SCC(=O)N/N=C/c3ccccc3O)nc3ccccc3c2=O)cc1`, the growth in experiment [1] was 49.2%; in experiment [2], 53.9%; in experiment [3], 3.97% (active); in experiment [4] it was 26.1%; in experiment [5], 21.7%; in experiment [6], 16.9%. In addition, the growth is 86.8% in experiment [7] and 34% in experiment [8].

For `Oc1ccc(-c2nnc3c4[nH]ccc4ncn23)cc1`, the growth was 93.4% in experiment [1]; 89.2% in experiment [2]; 97.5% in experiment [3]; 108% in experiment [4]; 92.1% in experiment [5]; 88.8% in experiment [6]. Besides, the growth in experiment [7] is 105%; in experiment [8], 104%.

With `CCCCOC(=O)c1cc(O)c(O)c(O)c1`, the growth in experiment [1] was 61%; in experiment [2], 67.4%; in experiment [3], 74.8%; in experiment [4] it was 80.2%; in experiment [5] it was 84.9%; in experiment [6], 64.9%. In addition, the growth is 92.5% in experiment [7] and 69% in experiment [8].

Regarding `O=C(N/N=C/c1ccccc1O)c1ccncc1`, the growth in experiment [1] is 33.6%; in experiment [2] it was 57%; in experiment [3], 82.5%; in experiment [4], 66.1%; in experiment [5], 23.1%; in experiment [6] it was 48.7%. Besides, the growth in experiment [7] is 64.5%; in experiment [8], 34.3%.

For `CS(=O)(=O)c1ccc(C(=O)Nc2ccc(Cl)c(-c3ccccn3)c2)c(Cl)c1`, the growth in experiment [1] is 16.6%; in experiment [2], 11.8%; in experiment [3], 14.1%; in experiment [4], 20.8%; in experiment [5] it was 20.4%; in experiment [6], 11.7%. In addition, the values for the growth in experiment [7] and in experiment [8] were 5.78% (active) and 13.7%, respectively.

Consider `CCCCCCCCCCCCNC(=O)N[C@H](C(=O)N[C@H]1/C=C/OCCNC(=O)/C=C/[C@H](C(C)C)NC1=O)C(C)C`, for which the growth in experiment [1] is 47.6%; in experiment [2], -7.12% (active); in experiment [3] it was 28.3%; in experiment [4], 48.1%; in experiment [5], 32.4%; in experiment [6] it was 25.5%. The growth was 90.4% in experiment [7] and 71.5% in experiment [8].

Turning to `O=C(CCCN1CCC(O)(c2ccc(Br)cc2)CC1)c1ccc(F)cc1`, the growth in experiment [1] was 70.5%; in experiment [2], 60.6%; in experiment [3], 65.4%; in experiment [4], 78.1%; in experiment [5], 70.4%; in experiment [6], 38.9%. In addition, the growth is 71% in experiment [7] and 83.5% in experiment [8].
